Measured values reported in PubChem BioAssay (Tox21).
Values without a mark were called inactive. Results filed as inconclusive are left out. Where a call stands in place of a potency, no number is given. Calls of active or inactive are those of the source. The call rests on the fitted dose curve; in most records, active means well fitted curve in the direction sought with a large enough effect in the repeat runs; inconclusive means weak or mixed curves; inactive means no such curve, though single readings can be large; an effect the other way counts as inactive or inconclusive.

Assays:
[1] = Caspase-3/7 induction in HepG2 cells by small molecules, qHTS assay (AID 1346978); further: nearly all actives have a fitted effect of over 15% in size
Procedure, shortened: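 Wild-type HepG2 cells (2,000/well) were settled 5 h at 37 C, 5% CO2, then exposed to compounds in DMSO for 17 h. Caspase-3/7 activity was read by luminescence 30 min after adding Caspase-Glo 3/7 reagent at room temperature.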

[2] = Caspase-3/7 induction in CHO-K1 cells by small molecules, qHTS cell viability counter screen (AID 1346979); further: nearly all actives have a fitted effect of over 35% in size
Procedure, shortened: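 Cytotoxicity counter screen run in parallel with the caspase-3/7 assay: CHO-K1 cells, 16hr compound treatment at 37C, then CellTiter-Fluor for 1hr before fluorescence reading.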

[3] = Caspase-3/7 induction in CHO-K1 cells by small molecules, qHTS assay (AID 1346980); further: nearly all actives have a fitted effect of over 15% in size
Procedure, shortened: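 Wild-type cells were seeded at 1,500 per well and settled 5 hr at 37 C, 5% CO2, then exposed to DMSO-dissolved compounds for 17 hr. Caspase-Glo 3/7 reagent was added, and luminescence was read after 30min at room temperature.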

[4] = Caspase-3/7 induction in HepG2 cells by small molecules, qHTS cell viability counter screen (AID 1346981); further: series mostly up to about 92 µM; nearly all actives have a fitted effect of over 30% in size
Procedure, shortened: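 After a 5-hr attachment period at 37 C and 5% CO2, wild-type HepG2 cells received compounds in DMSO. Sixteen hours later CellTiter-Fluor was dispensed and the fluorescent signal quantified after a further hour.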

[5] = target: Nuclear receptor subfamily 1 group I member 2 (Homo sapiens) (UniProt O75469); assay: Human pregnane X receptor (PXR) small molecule agonists, qHTS assay (AID 1346982); further: nearly all actives have a fitted effect of over 35% in size; further: potency means the concentration at half of the fitted maximal effect
Chain of Nuclear receptor subfamily 1 group I member 2 (Homo sapiens) (O75469 whole entry, looked up): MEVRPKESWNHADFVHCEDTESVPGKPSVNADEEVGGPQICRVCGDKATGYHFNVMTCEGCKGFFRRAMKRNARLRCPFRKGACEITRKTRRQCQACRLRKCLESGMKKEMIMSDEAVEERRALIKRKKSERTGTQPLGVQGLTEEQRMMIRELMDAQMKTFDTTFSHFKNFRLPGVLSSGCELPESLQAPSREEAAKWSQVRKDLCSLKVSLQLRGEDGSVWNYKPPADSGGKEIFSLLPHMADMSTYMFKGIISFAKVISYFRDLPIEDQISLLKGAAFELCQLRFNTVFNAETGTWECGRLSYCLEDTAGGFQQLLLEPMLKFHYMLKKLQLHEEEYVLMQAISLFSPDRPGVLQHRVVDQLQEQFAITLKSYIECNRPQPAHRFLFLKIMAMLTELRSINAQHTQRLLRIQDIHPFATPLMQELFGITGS
Procedure, shortened: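 Tox21 qHTS; PXR-Luc HepG2; compounds pinned from DMSO; 24 hr, 37 C; ONE-Glo luciferase detection, 30 min room temperature.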

[6] = target: Nuclear receptor subfamily 1 group I member 2 (Rattus norvegicus) (UniProt Q9R1A7); assay: Rat pregnane X receptor (rPXR) activation by small molecules, qHTS assay (AID 1346983); conditions: rPXR luciferase reporter cells, One-Glo luminescence, 24 h; max activation: active compounds read high; further: nearly all actives have a fitted effect of over 20% in size
Chain of Nuclear receptor subfamily 1 group I member 2 (Rattus norvegicus) (Q9R1A7 whole entry, looked up): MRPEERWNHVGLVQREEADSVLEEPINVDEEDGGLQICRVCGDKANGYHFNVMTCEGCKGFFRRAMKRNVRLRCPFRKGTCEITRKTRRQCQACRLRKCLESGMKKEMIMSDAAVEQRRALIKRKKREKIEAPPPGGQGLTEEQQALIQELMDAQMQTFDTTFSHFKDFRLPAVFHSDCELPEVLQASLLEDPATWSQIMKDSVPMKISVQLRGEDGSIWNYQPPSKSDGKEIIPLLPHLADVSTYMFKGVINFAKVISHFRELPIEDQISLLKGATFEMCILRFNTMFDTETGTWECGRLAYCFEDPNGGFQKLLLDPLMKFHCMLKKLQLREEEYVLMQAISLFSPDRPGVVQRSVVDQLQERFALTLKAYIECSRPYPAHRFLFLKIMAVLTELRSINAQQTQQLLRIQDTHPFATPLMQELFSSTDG
Procedure, shortened: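 Cell-based rPXR luciferase reporter assay, 2,000 cells per well, rested 5hr at 37 C before compound addition in DMSO, then 24 hr at 37 C. One-Glo reagent was added and luminescence read after 30 min at room temperature.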

[7] = target: Nuclear receptor subfamily 1 group I member 2 (Homo sapiens) (UniProt O75469); assay: CYP3A4 induction through human pregnane X receptor (PXR) by small molecules, qHTS assay (AID 1346984); further: nearly all actives have a fitted effect of over 40% in size
Procedure, shortened: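 Cells (DPX-2; HepG2 with PXR element plus CYP3A4-promoter luciferase) settled 5hr, then were treated 24hr at 37C. A 3hr, 3uM-final Luciferin-IPA step preceded luminescence measurement with One-Glo.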

[8] = target: Nuclear receptor subfamily 1 group I member 2 (Homo sapiens) (UniProt O75469); assay: Human pregnane X receptor (PXR) activation by small molecules, qHTS assay (AID 1346985); further: nearly all actives have a fitted effect of over 40% in size
Procedure, shortened: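 DPX-2 cells (HepG2 co-transfected with a PXR response element and a CYP3A4-promoter luciferase construct) were seeded at 2,000 per well, rested 5 hr at 37C, then exposed to DMSO-dissolved compounds for 24 hr. Activation was read as luciferase luminescence.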

[9] = target: Cytochrome P450 2D6 (Homo sapiens) (UniProt P10635); assay: Cytochrome P450 Family 2 Subfamily D Member 6 (CYP2D6) small molecule antagonists: luciferase reporter qHTS assay (AID 1671196); further: nearly all actives have a fitted effect of over 50% in size; further: potency means the concentration at half of the fitted maximal effect
Chain of Cytochrome P450 2D6 (Homo sapiens) (P10635 whole entry, looked up): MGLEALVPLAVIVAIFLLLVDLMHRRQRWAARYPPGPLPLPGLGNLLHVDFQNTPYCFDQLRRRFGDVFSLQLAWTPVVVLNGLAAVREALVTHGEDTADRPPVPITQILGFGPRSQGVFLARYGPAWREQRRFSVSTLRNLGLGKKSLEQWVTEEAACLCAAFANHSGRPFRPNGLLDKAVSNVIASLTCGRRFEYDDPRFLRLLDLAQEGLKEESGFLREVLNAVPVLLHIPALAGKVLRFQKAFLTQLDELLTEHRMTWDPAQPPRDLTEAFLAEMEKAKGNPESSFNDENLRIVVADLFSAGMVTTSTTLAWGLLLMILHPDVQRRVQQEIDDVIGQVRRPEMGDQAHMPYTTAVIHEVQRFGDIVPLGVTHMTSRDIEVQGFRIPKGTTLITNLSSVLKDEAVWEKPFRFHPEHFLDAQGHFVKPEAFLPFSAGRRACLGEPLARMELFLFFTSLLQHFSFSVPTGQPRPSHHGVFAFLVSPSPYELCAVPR
Procedure, shortened: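 Room-temperature luminescent CYP2D6 activity assay: compound preincubated 10 min with enzyme–substrate mix, NADPH-initiated reaction 1 h, detection reagent 20 min before reading.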

[10] = target: Cytochrome P450 2C19 (Homo sapiens) (UniProt P33261); assay: Cytochrome P450 Family 2 Subfamily C Member 19 (CYP2C19) small molecule antagonists: luciferase reporter qHTS assay (AID 1671197); further: nearly all actives have a fitted effect of over 65% in size; further: potency means the concentration at half of the fitted maximal effect
Chain of Cytochrome P450 2C19 (Homo sapiens) (P33261 whole entry, looked up): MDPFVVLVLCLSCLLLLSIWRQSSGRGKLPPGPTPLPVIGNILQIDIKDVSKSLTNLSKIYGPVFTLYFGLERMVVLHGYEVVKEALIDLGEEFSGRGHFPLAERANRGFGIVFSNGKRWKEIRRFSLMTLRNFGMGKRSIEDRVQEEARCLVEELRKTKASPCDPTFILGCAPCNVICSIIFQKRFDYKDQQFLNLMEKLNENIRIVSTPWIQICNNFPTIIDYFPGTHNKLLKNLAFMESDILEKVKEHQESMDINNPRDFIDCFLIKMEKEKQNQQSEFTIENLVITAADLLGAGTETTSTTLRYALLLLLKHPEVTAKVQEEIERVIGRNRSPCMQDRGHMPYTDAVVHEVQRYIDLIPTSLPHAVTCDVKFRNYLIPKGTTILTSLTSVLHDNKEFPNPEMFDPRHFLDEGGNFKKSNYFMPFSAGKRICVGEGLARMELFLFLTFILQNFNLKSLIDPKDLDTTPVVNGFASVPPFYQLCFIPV
Procedure, shortened: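 Light output is proportional to CYP2C19 activity: proluciferin substrate is converted to luciferin, then detected by a luciferin detection reagent that also stops the 1 h, 37C NADPH-driven reaction. Ketoconazole serves as positive control.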

Row | Structure (SMILES) | Potency [1] | Potency [2] | Potency [3] | Potency [4] | Potency [5] | max activation [6] | Potency [7] | Potency [8] | Potency [9] | Potency [10] | caspase activation [1] | activity change, negative = cytotoxicity [2] | caspase-3/7 activation [3] | activity change, negative = cytotoxicity [4]
1 | COc1ccc(C(=O)N2CCN(CC(=O)N3CCOCC3)CC2)cc1 | inactive | inactive | inactive | inactive | inactive | -1.44% | inactive | inactive | inactive | inactive | – | – | – | –
2 | CC1(c2ccccc2)OC(C(=O)O)=CC1=O (stereo not drawn) | inactive | inactive | inactive | inactive | inactive | -1.39% | inactive | inactive | – | – | – | – | – | –
3 | CCCCC(=O)OCC(=O)[C@H]1[C@H](C)C[C@H]2[C@@H]3C[C@H](F)C4=CC(=O)C=C[C@]4(C)[C@@]3(F)[C@@H](O)C[C@@]21C | inactive | inactive | inactive | inactive | 9.44 µM (active) | – | – | – | – | – | – | – | – | –
4 | CC(=O)[O][Al] | inactive | inactive | inactive | inactive | – | – | – | – | – | – | – | – | – | –
5 | Nc1c(CC(=O)O)cccc1C(=O)c1ccc(Br)cc1 | inactive | inactive | inactive | inactive | inactive | -2.12% | inactive | inactive | inactive | – | – | – | – | –
6 | CCC(C)c1cc(C(C)(C)C)c(O)c(C(C)(C)C)c1 (stereo not drawn) | inactive | inactive | inactive | inactive | 47.6 µM (active) | – | – | – | – | – | – | – | – | –
7 | Cc1ncc(CO)c(C=O)c1O | inactive | inactive | inactive | inactive | inactive | -0.222% | inactive | inactive | inactive | inactive | – | – | – | –
8 | CC(C)O.CC(C)O.CCOC(=O)/C=C(\C)O.CCOC(=O)/C=C(\C)O.[Ti] | inactive | inactive | inactive | inactive | – | – | – | – | – | – | – | – | – | –
9 | Cc1cc(N)c2cc(NC(=O)Nc3ccc4nc(C)cc(N)c4c3)ccc2n1 | inactive | inactive | inactive | inactive | – | – | – | – | – | – | – | – | – | –
10 | C[N+](C)(C)CCOC(=O)CCC(=O)OCC[N+](C)(C)C | inactive | inactive | inactive | inactive | inactive | -0.297% | inactive | inactive | inactive | – | – | – | – | –
11 | C/C(=C(\CCOP(=O)(O)O)SC(=O)c1ccccc1)N(C=O)Cc1cnc(C)nc1N | – | – | – | – | – | – | – | – | – | – | 0.0207% [at 8.39 µM] | 2.5% [at 8.39 µM] | -0.786% [at 8.39 µM] | 6.79% [at 8.39 µM]
12 | CCOCC(O)COc1ccc(NC(=O)CC[S+](C)C)cc1 (stereo not drawn) | inactive | inactive | inactive | inactive | inactive | -0.952% | inactive | inactive | – | inactive | – | – | – | –
13 | Nc1ncn([C@H]2C[C@H](O)[C@@H](CO)O2)c(=O)n1 | inactive | inactive | inactive | inactive | inactive | 10.4% | inactive | inactive | inactive | inactive | – | – | – | –
14 | C[N+]1(C)CCC(OC(=O)C(O)(c2ccccc2)C2CCCC2)C1 (stereo not drawn) | inactive | inactive | inactive | inactive | inactive | – | – | – | – | – | – | – | – | –
15 | O=C(OCCc1ccccc1)c1ccccc1 | inactive | inactive | inactive | inactive | inactive | – | – | – | – | – | – | – | – | –
16 | NCc1ccccc1Sc1ccccc1CO | inactive | inactive | inactive | inactive | inactive | -1.62% | inactive | inactive | 7.76 µM (active) | 21.9 µM (active) | – | – | – | –
17 | NCC(=O)CCC(=O)O | inactive | inactive | inactive | inactive | inactive | -1.79% | inactive | inactive | inactive | – | – | – | – | –
18 | CN1CCN(C(c2ccccc2)c2ccccc2)CC1 | inactive | inactive | inactive | inactive | inactive | -2.77% | inactive | inactive | 4.9 µM (active) | inactive | – | – | – | –
19 | CC(=O)NO | inactive | inactive | inactive | inactive | inactive | -0.0404% | inactive | inactive | inactive | inactive | – | – | – | –
20 | O=C1C(O)=C(O)C(=O)C(O)=C1O | inactive | inactive | inactive | inactive | inactive | -2.91% | inactive | inactive | inactive | inactive | – | – | – | –
21 | C[N+]1(CC2COC(c3ccccc3)(C3CCCCC3)O2)CCCCC1 (stereo not drawn) | inactive | inactive | inactive | inactive | inactive | -1.36% | inactive | inactive | 0.977 µM (active) | inactive | – | – | – | –
22 | C#CCN(C)CCCOc1ccc(Cl)cc1Cl | inactive | inactive | inactive | inactive | 29.8 µM (active) | -1.33% | – | inactive | 1.55 µM (active) | 3.89 µM (active) | – | – | – | –
23 | CN(C)CCN(Cc1ccccc1)c1ccccn1 | inactive | inactive | inactive | inactive | 6.68 µM (active) | 2.98% | inactive | inactive | 0.219 µM (active) | – | – | – | – | –
24 | CCCn1cnc2c1c(=O)n(CCCCC(C)=O)c(=O)n2C | inactive | inactive | inactive | inactive | inactive | – | – | – | – | – | – | – | – | –
